Among the test systems are NCI-H23 lung; NCI-H226 lung; NCI-H322M lung; HOP-62 NSCLC; NCI-H460 lung; HOP-92 NSCLC; NCI-H522 lung; A549/ATCC NSCLC; 786-0 renal; COLO 205 colon; DU-145 prostate; K-562 leukemia; MALME-3M melanoma; MDA-MB-231 breast; RXF 393 renal; SF-268 CNS; SF-295 CNS; SF-539 CNS; UACC-257 melanoma.
What all share (assay): NCI-60 one-dose screen, 48 h (100 = growth as untreated, 0 = no growth, -100 = all killed)
Holding throughout (conditions): 10 µM unless noted

Each structure is given as a SMILES string. Compounds without any hit were thinned out: in the full panel of roughly 83,000, 20% have a hit.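 Growth was measured after 48 h exposure to one concentration of compound in 96-well plates. Values under 10 count as active.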 Values without a mark were called inactive. Active and inactive are the calls of the source.

Regarding `O=S(O)c1cc(Cl)cc(Cl)c1OCc1ccccc1`, the growth with NCI-H23 lung is 101%; with NCI-H226 lung, 94.5%; with NCI-H322M lung, 95.9%; in the test with HOP-62 NSCLC, 101%; in the test with NCI-H460 lung it was 101%; in the test with HOP-92 NSCLC, 87.6%. The growth was 96.2% in the test on NCI-H522 lung; 90.2% in the test on A549/ATCC NSCLC; 102% in the test with 786-0 renal; 105% in the test on COLO 205 colon; 109% with DU-145 prostate; 106% in the test with K-562 leukemia. Besides, the growth was 99.8% in the test with MALME-3M melanoma; 107% in the test with MDA-MB-231 breast; 97.3% in the test on RXF 393 renal; 101% in the test on SF-268 CNS; 108% in the test on SF-295 CNS; 103% with SF-539 CNS. Besides, the growth with UACC-257 melanoma is 90.8%.
With `CCCN(CCSSCCNc1nc(N(C)O)nc(N(C)O)n1)c1nc(N(C)O)nc(N(C)O)n1`, the growth was 84% with NCI-H23 lung; 82.6% in the test with NCI-H226 lung; 44.5% with NCI-H322M lung; 24.5% in the test on HOP-62 NSCLC; 28.4% in the test with NCI-H460 lung; 58.3% with HOP-92 NSCLC. In addition, the growth in the test with NCI-H522 lung is 65.1%; in the test with A549/ATCC NSCLC, 48%; in the test with 786-0 renal, 70%; with COLO 205 colon, 24.2%; in the test on DU-145 prostate, 54.4%; in the test on K-562 leukemia, 157%. The growth with MALME-3M melanoma was 62.1%; with MDA-MB-231 breast it was 66.6%; in the test on RXF 393 renal, 72.9%; in the test with SF-268 CNS, 42.1%; in the test on SF-295 CNS, 48.7%; with SF-539 CNS, 62.8%. For the same compound, in the test on UACC-257 melanoma, the growth is -2.3% (active).
On to `COc1ccc(Nc2ncc(I)c(NCCCNC(=O)C3CCC3)n2)cc1`, for which the growth in the test with NCI-H23 lung is 8.39% (active); in the test on NCI-H226 lung it was 5.32% (active); in the test with NCI-H322M lung, 6.78% (active); in the test with HOP-62 NSCLC, -21.3% (active); with NCI-H460 lung, 8.88% (active); with HOP-92 NSCLC, -7.19% (active). Also, the growth is 52.2% in the test with NCI-H522 lung; -37.6% (active) in the test with A549/ATCC NSCLC; 9.69% (active) in the test on 786-0 renal; -59.3% (active) in the test with COLO 205 colon; 16.3% in the test on DU-145 prostate; 25.7% in the test with K-562 leukemia. Further, the growth was 41% in the test on MALME-3M melanoma; -45.4% (active) with MDA-MB-231 breast; -84.1% (active) with RXF 393 renal; 14.7% in the test on SF-268 CNS; 20.8% in the test with SF-295 CNS; -34.5% (active) with SF-539 CNS. Also, the growth with UACC-257 melanoma was 75.3%.
With `O=C1NC(=O)C(c2coc3cc(Br)ccc23)=C1c1c[nH]c2ccccc12`, the growth was 77.5% in the test with NCI-H23 lung; 67.2% with NCI-H226 lung; 77.7% with NCI-H322M lung; 38.9% in the test with HOP-62 NSCLC; 19.5% in the test on NCI-H460 lung; 70.4% in the test on HOP-92 NSCLC. Moreover, the growth with NCI-H522 lung is 51.1%; with A549/ATCC NSCLC it was 33.5%; in the test with 786-0 renal it was 69.5%; in the test with COLO 205 colon it was 35.1%; in the test with DU-145 prostate, 65.1%; in the test with K-562 leukemia it was 11.5%. The growth in the test on MALME-3M melanoma is 66.2%; in the test on MDA-MB-231 breast, 59.4%; in the test on RXF 393 renal, 75.3%; with SF-268 CNS, 43.1%; with SF-295 CNS, 71.1%; with SF-539 CNS, 64.7%. For the same compound, in the test with UACC-257 melanoma, the growth is 72%.
With `O=C(c1c[nH]c2ccccc12)c1n[nH]c(=S)n1-c1ccc([N+](=O)[O-])cc1`, the growth is 91.8% in the test on NCI-H23 lung; 77.8% with NCI-H226 lung; 94.7% in the test with NCI-H322M lung; 87.4% in the test on HOP-62 NSCLC; 95.7% with NCI-H460 lung; 80.3% in the test with HOP-92 NSCLC. The growth was 84.7% with NCI-H522 lung; 81% in the test on A549/ATCC NSCLC; 115% in the test with 786-0 renal; 96.8% in the test with COLO 205 colon; 109% in the test on DU-145 prostate; 83.3% in the test on K-562 leukemia. In addition, the growth in the test on MALME-3M melanoma was 106%; in the test with MDA-MB-231 breast it was 91.3%; in the test with RXF 393 renal, 102%; with SF-268 CNS, 95.4%; with SF-295 CNS, 104%; in the test on SF-539 CNS, 94.1%. Further, the growth in the test with UACC-257 melanoma was 99%.
In the case of `O=C1/C(=C/c2cccc(Br)c2)COc2ccc(O)cc21`, the growth was 74.8% in the test with NCI-H23 lung; 101% in the test on NCI-H226 lung; 97.4% in the test with NCI-H322M lung; 86.6% with HOP-62 NSCLC; 92.2% in the test with NCI-H460 lung; 46% in the test with HOP-92 NSCLC. The growth with NCI-H522 lung was 18.9%; in the test on A549/ATCC NSCLC, 66.2%; in the test with 786-0 renal it was 50%; with COLO 205 colon, 84.5%; in the test with DU-145 prostate it was 69.7%; in the test on K-562 leukemia, 2.93% (active). For the same compound, the growth in the test on MALME-3M melanoma is 78.9%; in the test on MDA-MB-231 breast, 27.9%; with RXF 393 renal, 70.6%; with SF-268 CNS, 67.6%; in the test with SF-295 CNS it was 100%; in the test with SF-539 CNS, 69.3%. Also, in the test with UACC-257 melanoma, the growth was 99.9%.
For `COc1ccc2c(c1)C(C)Cc1c(ncnc1-n1cnc3cc(C)ccc31)N2C` (configuration not stated), the growth is 30.4% in the test on NCI-H23 lung; 60% in the test on NCI-H226 lung; 48.6% in the test on NCI-H322M lung; 28.4% in the test on HOP-62 NSCLC; 3.98% (active) in the test with NCI-H460 lung; -2.48% (active) in the test on HOP-92 NSCLC. The growth in the test on NCI-H522 lung is 11.7%; in the test on A549/ATCC NSCLC, 13.6%; in the test on 786-0 renal, 12.3%; in the test with COLO 205 colon, -46.9% (active); in the test with DU-145 prostate it was 10.2%; in the test with K-562 leukemia it was 7.68% (active). The growth in the test with MALME-3M melanoma was 78.7%; in the test with MDA-MB-231 breast, 28.9%; with RXF 393 renal, 35.7%; in the test on SF-268 CNS it was 26%; in the test on SF-295 CNS it was 6.97% (active); in the test on SF-539 CNS it was 10.7%. In addition, the growth in the test with UACC-257 melanoma is 47.3%.
For the compound `O=C(/C=C/c1ccccc1Cl)c1cccc(OCCCCOc2cccc(C(=O)/C=C/c3ccccc3Cl)c2)c1`, the growth in the test on NCI-H23 lung is 96.5%; with NCI-H226 lung, 90.3%; in the test on NCI-H322M lung, 99.9%; with HOP-62 NSCLC, 103%; with NCI-H460 lung it was 99.6%; in the test with HOP-92 NSCLC, 94.4%. Moreover, the growth was 97.1% in the test with NCI-H522 lung; 95.3% with A549/ATCC NSCLC; 103% with 786-0 renal; 107% in the test on COLO 205 colon; 102% in the test with DU-145 prostate; 99.2% in the test with K-562 leukemia. The growth is 91.9% in the test with MALME-3M melanoma; 102% in the test on MDA-MB-231 breast; 99.6% in the test with RXF 393 renal; 106% in the test with SF-268 CNS; 104% with SF-295 CNS; 101% with SF-539 CNS. Besides, the growth in the test with UACC-257 melanoma is 98.2%.

For the origin of these results see PubChem BioAssay (NCI).
